# Assay results published in PubChem BioAssay (NCATS).
# Results filed as inconclusive are left out. Where a call stands in place of a potency, no number is given. Calls of active or inactive are those of the source. Unless noted, calls follow the shape of the dose curve; as a rule, active = well fitted curve in the direction sought with a large enough effect; inconclusive = small, poorly fitted or top-dose-only effect, or another doubt; inactive = no such curve, though single readings can be large; an effect the other way counts as inactive or inconclusive.
# How the values were obtained:
# [1] = NS1 protein of Zika virus - qHTS assay to identify small molecule inhibitors in human HEK 293 cells (AID 1347053); also: series mostly up to about 46 µM; nearly all actives have a fitted effect of over 55% in size
# In short: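 HEK 293; 20 h pre-culture, 37 C/5% CO2; cpd 1 h pre-infection; ZIKV MR766, MOI = 0.5, 24 h, 37 C; TR-FRET NS1 readout (two anti-NS1 Abs); norm. to no-virus vs infected.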
# [2] = qHTS for Inhibitors of the Functional Ribonucleoprotein Complex (vRNP) of Lassa (LASV) Arenavirus: LASV Primary Screen - GLuc reporter signal (AID 1347082; calls by dose curve; tested in HEK293 reporter line; also: series mostly up to about 57 µM; nearly all actives have a fitted effect of over 60% in size)
# [3] = qHTS for Inhibitors of the Functional Ribonucleoprotein Complex (vRNP) of Lassa (LASV) Arenavirus: Viability assay - alamar blue signal for LASV Primary Screen (AID 1347083; calls by dose curve; tested in HEK293 reporter line; also: series mostly up to about 57 µM; nearly all actives have a fitted effect of over 80% in size)
# [4] = qHTS for Inhibitors of the Functional Ribonucleoprotein Complex (vRNP) of Lymphocytic Choriomeningitis Arenaviruses (LCMV): Viability assay - alamar blue signal for LCMV Primary Screen (AID 1347085; calls by dose curve; tested in HEK293 reporter line; also: series mostly up to about 57 µM; nearly all actives have a fitted effect of over 80% in size)
# [5] = target: Nucleoprotein (Lymphocytic choriomeningitis virus (strain Armstrong)) (UniProt P09992); assay: qHTS for Inhibitors of the Functional Ribonucleoprotein Complex (vRNP) of Lymphocytic Choriomeningitis Arenaviruses (LCMV): LCMV Primary Screen - GLuc reporter signal (AID 1347086; calls by dose curve; also: series mostly up to about 57 µM; nearly all actives have a fitted effect of over 70% in size)
# [6] = qHTS of pediatric cancer cell lines to identify multiple opportunities for drug repurposing: Primary screen for TC32 cells (AID 1347089); also: nearly all actives have a fitted effect of over 60% in size
# In short: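 Measured quantity: luminescence from CellTiter-Glo, reflecting metabolically active TC32 cells following 48 h of compound. Curves came straight from multi-point titrations, with 8 or 11 points in primary and 11 in confirmatory screening.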
# [7] = qHTS of pediatric cancer cell lines to identify multiple opportunities for drug repurposing: Primary screen for DAOY cells (AID 1347090); also: series mostly up to about 46 µM; nearly all actives have a fitted effect of over 55% in size
# In short: (§1)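 Eight- or eleven-point concentration series, 48 h treatment at 37 degrees C in growth media; readout CellTiter-Glo luminescence. Potency and efficacy were taken from the concentration-response curves.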
# [8] = qHTS of pediatric cancer cell lines to identify multiple opportunities for drug repurposing: Primary screen for SJ-GBM2 cells (AID 1347091); also: potency is read from the fitted curve at half-maximal effect
# In short: as §1
# [9] = qHTS of pediatric cancer cell lines to identify multiple opportunities for drug repurposing: Primary screen for A673 cells (AID 1347092); also: nearly all actives have a fitted effect of over 45% in size
# In short: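 Cells are plated, rested 5 h, dosed by pintool, incubated 48 h, then lysed with CellTiter-Glo and read by luminescence. DMSO is the neutral control; bortezomib at 2.3 uM final is the positive control.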
# [10] = qHTS of pediatric cancer cell lines to identify multiple opportunities for drug repurposing: Primary screen for SK-N-MC cells (AID 1347093); also: potency is read from the fitted curve at half-maximal effect
# In short: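 Metabolically active cells were quantified by ATP-dependent luminescence (CellTiter-Glo, 15 min at room temperature) following 48 h treatment. Cells had been plated at 500-1,000 per well and settled for 5 h beforehand.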
# [11] = qHTS of pediatric cancer cell lines to identify multiple opportunities for drug repurposing: Primary screen for BT-37 cells (AID 1347094); also: series mostly up to about 57 µM
# In short: (§2)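 Following a 5-hour attachment period, cells at 500-1,000/well received compounds and were cultured for 48 hours. CellTiter-Glo was added and luminescence read to estimate viable, metabolically active cells.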
# [12] = qHTS of pediatric cancer cell lines to identify multiple opportunities for drug repurposing: Primary screen for NB-EBc1 cells (AID 1347095)
# In short: as §2
# [13] = P-glycoprotein substrates identified in KB-8-5-11 adenocarcinoma cell line, qHTS therapeutic library screen (AID 1346987); also: nearly all actives have a fitted effect of over 65% in size; also: potency is read from the fitted curve at half-maximal effect
# In short: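 P-gp-mediated resistance screen: KB-8-5-11 cells treated 72 h with compounds in dose-response. CellTiter-Glo viability.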
# [14] = Natriuretic polypeptide receptor (hNpr1) antagonism - Pilot counterscreen GloSensor control cell line (AID 1347045; calls by dose curve; also: series mostly up to about 38 µM)
# In short: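 This counterscreen uses HEK293 cells expressing the GIP/pGS-40F cGMP biosensor. Compound-treated cells are challenged with 50 uM sodium nitroprusside, and the luciferase signal is compared before and after stimulation.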
# [15] = target: Atrial natriuretic peptide receptor 1 (Homo sapiens) (UniProt P16066); assay: Natriuretic polypeptide receptor (hNpr1) antagonism - Pilot screen (AID 1347049; calls by dose curve;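 also: agonist-evoked cGMP luminescence read 20 min after hNppA addition; series mostly up to about 58 µM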)
# In short: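 HEK293 cells co-expressing hNpr1 and the GloSensor pGS-40F cGMP luciferase sensor were preloaded with 2% GloSensor reagent for 2 h. Compounds were added for 30 min at room temperature, then cells were stimulated with 0.1 nM hNppA for 20 min before luminescence readout.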
# [16] = target: Atrial natriuretic peptide receptor 2 (Homo sapiens) (UniProt P20594); assay: Natriuretic polypeptide receptor (hNpr2) antagonism - Pilot subtype selectivity assay (AID 1347050; calls by dose curve)
# In short: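 cGMP-sensor HEK293/hNpr2 cells; 2% GloSensor reagent 2 h RT; compounds 30 min; baseline luminescence read; 1 nM hNppC agonist 20 min RT; final luminescence read by CCD camera. Antagonism = reduced post-agonist signal.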
# [17] = target: T1, Tyrosine-protein phosphatase non-receptor type substrate 1 (Homo sapiens) + Leukocyte surface antigen CD47 (Homo sapiens) (UniProt P78324+Q08722); assay: CD47-SIRPalpha protein protein interaction - LANCE assay qHTS validation (AID 1347057; active = well fitted curve in the direction sought with a large enough effect in the signal ratio, with a control signal flat, not every such curve was filed as active; the % refers to the signal ratio; also: series mostly up to about 38 µM)
# In short: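 First, His-tagged CD47 and Eu-labelled anti-His antibody met the compound for 30 min; next, site-specifically biotinylated SIRPalpha was added for 30 min; finally streptavidin-APC was added before reading the TR-FRET ratio.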
# [18] = target: T1, Tyrosine-protein phosphatase non-receptor type substrate 1 (Homo sapiens) + Leukocyte surface antigen CD47 (Homo sapiens); assay: CD47-SIRPalpha protein protein interaction - HTRF assay qHTS validation (AID 1347058; active = well fitted curve in the direction sought with a large enough effect in the signal ratio, not every such curve was filed as active; the % refers to the signal ratio;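 also: recombinant soluble extracellular CD47 with His tag and biotinylated SIRPalpha domains; series mostly up to about 38 µM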)
# In short: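 TR-FRET read (Ch1/Ch2 ratio) of soluble extracellular CD47 and Avi-biotinylated SIRPalpha domains in PBS pH 7.4 with 0.05% IGEPAL; 7-point compound titration. Sequential 30 min room-temperature steps; non-biotinylated SIRPalpha as control inhibitor.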
# [19] = target: Parathyroid hormone/parathyroid hormone-related peptide receptor (Homo sapiens) (UniProt Q03431); assay: qHTS for PTHR1 Agonists: Optimization Screen against the NCGC LOPAC library (AID 1347079);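 also: GloSensor cAMP luminescence in HEK-293 GP2 cells expressing human PTHR1 with IBMX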
# In short: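 Compounds were tested across a qHTS titration. PTHR1-expressing GP2 cells report cAMP rises via GloSensor luminescence after 1 hr compound exposure at 37C with IBMX present.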
# Sequence of Nucleoprotein (Lymphocytic choriomeningitis virus (strain Armstrong)) (P09992 whole entry, looked up): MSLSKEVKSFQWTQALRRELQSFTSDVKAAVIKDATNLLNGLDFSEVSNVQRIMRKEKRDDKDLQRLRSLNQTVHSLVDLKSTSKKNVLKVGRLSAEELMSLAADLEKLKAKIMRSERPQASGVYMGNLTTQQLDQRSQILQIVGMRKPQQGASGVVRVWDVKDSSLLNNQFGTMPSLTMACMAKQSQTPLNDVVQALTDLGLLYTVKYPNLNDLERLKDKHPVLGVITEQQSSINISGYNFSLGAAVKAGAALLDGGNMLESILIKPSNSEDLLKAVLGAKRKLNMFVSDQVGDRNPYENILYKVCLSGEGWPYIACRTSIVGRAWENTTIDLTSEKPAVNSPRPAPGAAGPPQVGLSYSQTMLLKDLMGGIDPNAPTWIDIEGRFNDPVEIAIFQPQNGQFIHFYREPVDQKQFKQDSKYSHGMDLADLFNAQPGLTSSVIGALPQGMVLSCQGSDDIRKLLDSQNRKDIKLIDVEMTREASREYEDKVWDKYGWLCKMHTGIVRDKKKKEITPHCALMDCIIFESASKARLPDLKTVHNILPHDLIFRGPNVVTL
# T1 sequence (P78324 whole entry, looked up): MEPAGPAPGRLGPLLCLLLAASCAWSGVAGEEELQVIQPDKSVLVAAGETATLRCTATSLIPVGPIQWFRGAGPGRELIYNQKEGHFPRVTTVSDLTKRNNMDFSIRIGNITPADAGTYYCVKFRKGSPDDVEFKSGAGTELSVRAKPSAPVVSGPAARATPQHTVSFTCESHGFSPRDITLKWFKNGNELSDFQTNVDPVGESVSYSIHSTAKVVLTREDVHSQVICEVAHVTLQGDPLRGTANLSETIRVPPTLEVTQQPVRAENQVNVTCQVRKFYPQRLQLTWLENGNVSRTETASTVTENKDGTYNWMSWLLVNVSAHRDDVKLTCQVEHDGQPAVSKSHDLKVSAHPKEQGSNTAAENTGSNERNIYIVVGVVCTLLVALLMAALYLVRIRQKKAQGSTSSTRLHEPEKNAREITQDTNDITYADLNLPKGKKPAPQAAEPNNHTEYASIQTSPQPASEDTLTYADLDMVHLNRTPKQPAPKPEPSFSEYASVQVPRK
# T1 sequence (Q08722 whole entry, looked up): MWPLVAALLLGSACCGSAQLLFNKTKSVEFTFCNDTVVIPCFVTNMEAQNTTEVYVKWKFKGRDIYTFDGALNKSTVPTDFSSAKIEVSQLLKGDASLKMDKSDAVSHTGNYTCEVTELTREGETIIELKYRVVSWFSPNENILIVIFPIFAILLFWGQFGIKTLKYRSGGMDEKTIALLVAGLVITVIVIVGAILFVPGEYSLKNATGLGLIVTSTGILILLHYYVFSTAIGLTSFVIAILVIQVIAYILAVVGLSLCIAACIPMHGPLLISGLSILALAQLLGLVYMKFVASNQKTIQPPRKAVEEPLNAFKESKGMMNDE
# Sequence of Atrial natriuretic peptide receptor 2 (Homo sapiens) (P20594 whole entry, looked up): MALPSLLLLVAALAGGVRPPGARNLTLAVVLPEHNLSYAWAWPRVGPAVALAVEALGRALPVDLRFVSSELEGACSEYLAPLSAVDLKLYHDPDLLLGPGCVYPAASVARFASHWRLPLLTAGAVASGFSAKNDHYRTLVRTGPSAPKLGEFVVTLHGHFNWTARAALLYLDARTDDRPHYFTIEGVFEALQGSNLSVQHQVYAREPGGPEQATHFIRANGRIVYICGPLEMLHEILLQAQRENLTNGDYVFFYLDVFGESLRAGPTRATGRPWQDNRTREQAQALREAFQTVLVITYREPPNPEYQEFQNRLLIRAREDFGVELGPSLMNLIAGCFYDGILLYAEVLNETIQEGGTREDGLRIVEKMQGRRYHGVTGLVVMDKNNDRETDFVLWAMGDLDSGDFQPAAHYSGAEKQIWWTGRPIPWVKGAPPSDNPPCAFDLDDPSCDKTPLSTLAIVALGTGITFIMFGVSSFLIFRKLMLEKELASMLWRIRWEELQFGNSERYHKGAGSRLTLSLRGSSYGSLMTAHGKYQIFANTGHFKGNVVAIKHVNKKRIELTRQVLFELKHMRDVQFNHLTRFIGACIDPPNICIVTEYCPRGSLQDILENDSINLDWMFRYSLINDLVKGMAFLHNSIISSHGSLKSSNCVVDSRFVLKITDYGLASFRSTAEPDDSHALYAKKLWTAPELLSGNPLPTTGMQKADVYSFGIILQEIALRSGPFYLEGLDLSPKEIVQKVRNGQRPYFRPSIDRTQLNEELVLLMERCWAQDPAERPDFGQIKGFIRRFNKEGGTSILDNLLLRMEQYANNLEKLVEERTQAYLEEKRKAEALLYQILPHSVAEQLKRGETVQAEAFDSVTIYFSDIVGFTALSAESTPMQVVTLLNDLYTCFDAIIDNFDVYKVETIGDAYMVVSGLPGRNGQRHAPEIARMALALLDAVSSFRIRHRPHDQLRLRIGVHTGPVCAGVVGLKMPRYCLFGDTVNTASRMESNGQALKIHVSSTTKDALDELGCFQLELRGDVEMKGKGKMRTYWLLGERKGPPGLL
# Sequence of Parathyroid hormone/parathyroid hormone-related peptide receptor (Homo sapiens) (Q03431 whole entry, looked up): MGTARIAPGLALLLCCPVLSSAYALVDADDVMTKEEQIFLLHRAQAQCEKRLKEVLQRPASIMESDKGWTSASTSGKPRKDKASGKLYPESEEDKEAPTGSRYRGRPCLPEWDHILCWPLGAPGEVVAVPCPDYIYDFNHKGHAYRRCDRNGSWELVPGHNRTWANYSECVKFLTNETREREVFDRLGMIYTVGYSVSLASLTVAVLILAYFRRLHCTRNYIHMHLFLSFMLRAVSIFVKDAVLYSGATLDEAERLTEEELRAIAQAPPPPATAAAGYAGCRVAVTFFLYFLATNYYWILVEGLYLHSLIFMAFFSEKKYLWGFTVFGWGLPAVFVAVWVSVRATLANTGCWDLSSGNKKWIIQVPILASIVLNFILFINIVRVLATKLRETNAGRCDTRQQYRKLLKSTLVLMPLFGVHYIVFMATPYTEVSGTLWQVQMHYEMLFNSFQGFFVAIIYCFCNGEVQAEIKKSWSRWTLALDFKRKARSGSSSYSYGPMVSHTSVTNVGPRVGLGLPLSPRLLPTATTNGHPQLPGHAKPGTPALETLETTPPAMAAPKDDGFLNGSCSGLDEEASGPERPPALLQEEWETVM
# Sequence of Atrial natriuretic peptide receptor 1 (Homo sapiens) (P16066 whole entry, looked up): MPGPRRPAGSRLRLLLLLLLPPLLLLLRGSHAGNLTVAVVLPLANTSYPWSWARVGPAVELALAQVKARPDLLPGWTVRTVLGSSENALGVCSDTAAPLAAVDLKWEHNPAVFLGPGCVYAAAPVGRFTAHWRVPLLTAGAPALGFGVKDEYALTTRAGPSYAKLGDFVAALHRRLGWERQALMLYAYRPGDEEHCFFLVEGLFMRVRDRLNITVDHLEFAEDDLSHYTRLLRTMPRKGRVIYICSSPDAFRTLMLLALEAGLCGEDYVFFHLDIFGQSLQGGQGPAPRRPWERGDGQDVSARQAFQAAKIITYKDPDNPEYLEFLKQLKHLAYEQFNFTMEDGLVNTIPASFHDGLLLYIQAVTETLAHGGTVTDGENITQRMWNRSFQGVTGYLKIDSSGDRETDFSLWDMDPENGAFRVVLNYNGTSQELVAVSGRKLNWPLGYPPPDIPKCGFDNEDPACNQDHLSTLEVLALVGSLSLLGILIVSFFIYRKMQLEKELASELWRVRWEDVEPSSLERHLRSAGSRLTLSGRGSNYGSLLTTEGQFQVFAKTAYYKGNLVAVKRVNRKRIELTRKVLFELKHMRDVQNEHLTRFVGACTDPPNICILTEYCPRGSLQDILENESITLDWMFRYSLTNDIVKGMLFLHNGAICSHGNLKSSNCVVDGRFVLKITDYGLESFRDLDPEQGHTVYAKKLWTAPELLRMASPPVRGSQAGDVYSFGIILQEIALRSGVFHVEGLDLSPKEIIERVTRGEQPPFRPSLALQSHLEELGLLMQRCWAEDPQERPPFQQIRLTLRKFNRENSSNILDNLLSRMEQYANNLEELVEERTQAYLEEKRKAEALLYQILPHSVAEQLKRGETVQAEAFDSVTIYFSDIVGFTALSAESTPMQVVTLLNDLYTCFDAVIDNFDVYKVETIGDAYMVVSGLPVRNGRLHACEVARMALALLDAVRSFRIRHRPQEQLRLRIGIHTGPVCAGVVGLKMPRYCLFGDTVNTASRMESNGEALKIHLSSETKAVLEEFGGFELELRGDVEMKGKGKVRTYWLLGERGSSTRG
smiles,measurement,setting,value
CCc1cc2c(s1)-n1c(C)nnc1CN=C2c1ccccc1Cl,outcome,[1],inactive
same,Potency,[2],inactive
same,Potency,[3],inactive
same,Potency,[4],inactive
same,Potency,[5],inactive
same,Potency,[6],inactive
same,Potency,[7],inactive
same,Potency,[8],inactive
same,Potency,[9],inactive
same,Potency,[10],inactive
same,Potency,[11],inactive
same,Potency,[12],inactive
O=C(O)/C=C\C(=O)O,Potency,[13],inactive
same,Potency,[2],inactive
same,Potency,[3],inactive
same,Potency,[4],inactive
same,Potency,[5],inactive
CC(=O)C1CCOC1=O (configuration not stated),outcome,[1],inactive
same,Potency,[2],inactive
same,Potency,[3],inactive
same,Potency,[4],inactive
same,Potency,[5],inactive
same,Potency,[6],inactive
same,Potency,[7],inactive
same,Potency,[8],inactive
same,Potency,[9],inactive
same,Potency,[11],inactive
same,Potency,[12],inactive
C[C@@H]1CC2=CC(=O)CC[C@@H]2[C@H]2CC[C@@]3(C)[C@@H](CC[C@]3(C)O)[C@@H]21,outcome,[1],inactive
same,Potency,[2],inactive
same,Potency,[3],inactive
same,Potency,[4],inactive
same,Potency,[5],inactive
same,Potency,[6],inactive
same,Potency,[7],inactive
same,Potency,[8],inactive
same,Potency,[9],inactive
same,Potency,[10],inactive
same,Potency,[11],inactive
same,Potency,[12],inactive
O=C(CCCN1CCC2(CC1)C(=O)NCN2c1ccccc1)c1ccc(F)cc1,outcome,[14],inactive
same,outcome,[15],inactive
same,outcome,[16],inactive
same,outcome,[17],inactive
same,outcome,[18],inactive
same,outcome,[19],inactive
same,Potency,[2],inactive
same,Potency,[3],inactive
same,Potency,[4],inactive
same,Potency,[5],inactive
same,Potency,[6],inactive
same,Potency,[7],inactive
same,Potency,[9],inactive
same,Potency,[10],inactive
same,Potency,[12],inactive
c1ccc(N2CCNCC2)cc1,outcome,[1],inactive
same,Potency,[2],inactive
same,Potency,[3],inactive
same,Potency,[4],inactive
same,Potency,[5],inactive
same,Potency,[6],inactive
same,Potency,[7],inactive
same,Potency,[8],inactive
same,Potency,[9],inactive
same,Potency,[11],inactive
same,Potency,[12],inactive
COP(=S)(OC)SCN1C(=O)c2ccccc2C1=O,Potency,[13],inactive
same,outcome,[1],inactive
same,Potency,[2],inactive
same,Potency,[3],inactive
same,Potency,[4],inactive
same,Potency,[5],inactive
same,Potency,[6],inactive
same,Potency,[8],inactive
same,Potency,[11],inactive
same,Potency,[12],inactive
CCC(C)C(C)(COC(N)=O)COC(N)=O (configuration not stated),outcome,[1],inactive
same,Potency,[2],inactive
same,Potency,[3],inactive
same,Potency,[4],inactive
same,Potency,[5],inactive
same,Potency,[6],inactive
same,Potency,[7],inactive
same,Potency,[8],inactive
same,Potency,[9],inactive
same,Potency,[10],inactive
same,Potency,[11],inactive
same,Potency,[12],inactive
C[C@H](N)C(=O)c1ccccc1,Potency,[13],inactive
same,outcome,[1],inactive
same,Potency,[2],inactive
same,Potency,[3],inactive
same,Potency,[4],inactive
same,Potency,[5],inactive
same,Potency,[6],inactive
same,Potency,[7],inactive
same,Potency,[8],inactive
same,Potency,[9],inactive
same,Potency,[11],inactive
same,Potency,[12],inactive
CCC1(CC)C(=O)C=CNC1=O,Potency,[13],inactive
same,outcome,[1],inactive
same,Potency,[2],inactive
same,Potency,[3],inactive
same,Potency,[4],inactive
same,Potency,[5],inactive
same,Potency,[6],inactive
same,Potency,[7],inactive
same,Potency,[8],inactive
same,Potency,[9],inactive
same,Potency,[11],inactive
same,Potency,[12],inactive
O=C(O)c1ccc(=O)[nH]c1,outcome,[1],inactive
same,Potency,[2],inactive
same,Potency,[3],inactive
same,Potency,[4],inactive
same,Potency,[5],inactive
same,Potency,[6],inactive
same,Potency,[7],inactive
same,Potency,[8],inactive
same,Potency,[9],inactive
same,Potency,[11],inactive
same,Potency,[12],inactive
C[C@]12CCC(=O)C=C1CC[C@@H]1[C@H]3CC[C@](C)(O)[C@@]3(C)CC[C@@H]12,Potency,[13],31.6 µM (active)
same,Potency,[2],inactive
same,Potency,[3],inactive
same,Potency,[5],inactive
same,Potency,[8],49 µM (active)
ClCCN1CCCC1,outcome,[1],inactive
same,Potency,[2],inactive
same,Potency,[3],inactive
same,Potency,[4],inactive
same,Potency,[5],inactive
same,Potency,[6],inactive
same,Potency,[7],inactive
same,Potency,[8],inactive
same,Potency,[9],inactive
same,Potency,[11],inactive
same,Potency,[12],inactive
CC(C)(N)Cc1ccccc1Cl,outcome,[1],inactive
same,Potency,[2],inactive
same,Potency,[3],inactive
same,Potency,[4],inactive
same,Potency,[5],inactive
same,Potency,[6],inactive
same,Potency,[7],inactive
same,Potency,[8],inactive
same,Potency,[9],inactive
same,Potency,[10],inactive
same,Potency,[11],inactive
same,Potency,[12],inactive
CC(C(=O)c1ccccc1)N(C)C (configuration not stated),outcome,[1],inactive
same,Potency,[2],inactive
same,Potency,[3],inactive
same,Potency,[4],inactive
same,Potency,[5],inactive
same,Potency,[6],inactive
same,Potency,[7],inactive
same,Potency,[8],inactive
same,Potency,[9],inactive
same,Potency,[11],inactive
same,Potency,[12],inactive
Clc1ccc(C(c2ccc(Cl)cc2)C(Cl)(Cl)Cl)cc1,Potency,[13],inactive
same,outcome,[1],inactive
same,Potency,[2],inactive
same,Potency,[3],inactive
same,Potency,[4],inactive
same,Potency,[5],inactive
same,Potency,[6],inactive
same,Potency,[8],inactive
same,Potency,[10],5.31 µM (active)
Nc1nc(Cl)nc2c1ncn2[C@@H]1O[C@H](CO)[C@@H](O)[C@@H]1F,Potency,[2],inactive
O=C1c2ccccc2C(=O)c2c1ccc(O)c2O,Potency,[2],inactive
same,Potency,[3],inactive
same,Potency,[4],inactive
same,Potency,[5],inactive
Cc1onc(-c2ccccc2)c1C(=O)N[C@@H]1C(=O)N2[C@@H](C(=O)O)C(C)(C)S[C@@H]12,Potency,[2],inactive
same,Potency,[3],inactive
C[C@]12CCC(=O)C=C1CC[C@@H]1[C@@H]2CC[C@@]2(C)[C@H]1CC[C@]2(C)O,outcome,[1],inactive
same,Potency,[2],inactive
same,Potency,[3],inactive
same,Potency,[4],inactive
same,Potency,[5],inactive
same,Potency,[6],inactive
same,Potency,[7],inactive
same,Potency,[9],inactive
same,Potency,[11],inactive
